Measured values published in PubChem BioAssay (EPA / NIEHS).
Records with an inconclusive call do not appear. The source made the active and inactive calls. How the source made its calls: active means hit-call score of the fitted dose curve at least 0.9, where 1 is the maximum; inconclusive means response in the unintended direction; inactive means score below 0.9.

Tests used:
[1] = molecular target: human Aurora Kinase A - serine/threonine-protein Kinase 6 (AurA), AURKA (gene 6790) (UniProt O14965); test: NVS_ENZ_hAurA: NovaScreen (NVS) Enzymatic Assay for human Aurora Kinase A - serine/threonine-protein Kinase 6 (AurA) (AID 2283142)
Method in brief: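 Cell-free enzymatic assay with human Aurora A, 1 hour after dosing. Fluorescent substrate turnover detected after electrophoretic mobility shift separation of substrate and product. Screened at 25 uM, actives retested in concentration-response up to 50 uM.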

[2] = molecular target: human Ephrin type-A Receptor 2 (EphA2), EPHA2 (gene 1969) (UniProt P29317); test: NVS_ENZ_hEphA2: NovaScreen (NVS) Enzymatic Assay for human Ephrin type-A Receptor 2 (EphA2) (AID 2283155)
Method in brief: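 Cell-free recombinant EphA2 kinase with specific substrate, 1 h, fluorescence with electrophoretic mobility-shift separation of substrate and product. Primary screen at 25 uM in duplicate; hits retested in singleton concentration-response up to 50 uM, referenced to DMSO.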

[3] = molecular target: human Fibroblast Growth Factor Receptor 1 (FGFR1), FGFR1 (gene 2260) (UniProt P11362); test: NVS_ENZ_hFGFR1: NovaScreen (NVS) Enzymatic Assay for human Fibroblast Growth Factor Receptor 1 (FGFR1) (AID 2283159)
Method in brief: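 Cell-free recombinant kinase with fluorescent substrate, product separated by electrophoretic mobility shift; read 1 hour after dosing, loss of signal relative to DMSO. Initial screen in duplicate at 25 uM, actives followed in concentration series.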

[4] = molecular target: human Matrix Metalloproteinase-1 (MMP1), MMP1 (gene 4312) (UniProt P03956); test: NVS_ENZ_hMMP1: NovaScreen (NVS) Enzymatic Assay for human Matrix Metalloproteinase-1 (MMP1) (AID 2283181)
Method in brief: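 Human MMP1 enzyme activity measured by fluorescence 1 h after dosing, cell-free, with a specific substrate. Screened in duplicate at 25 uM; hits (e.g. 30% inhibition) run in concentration-response up to 50 uM; loss of signal versus DMSO.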

[5] = molecular target: human p21 Activated Kinase 4 (PAK4), PAK4 (gene 10298) (UniProt O96013); test: NVS_ENZ_hPAK4: NovaScreen (NVS) Enzymatic Assay for human p21 Activated Kinase 4 (PAK4) (AID 2283189)
Method in brief: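 Cell-free recombinant human PAK4 activity assay; fluorescent substrate and product separated by electrophoretic mobility shift, read 1 h after dosing. Initially tested in duplicate at 25 uM, relative to DMSO baseline.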

[6] = molecular target: human Protein Tyrosine Phosphatase Receptor Type C (PTPRC), PTPRC (gene 5788) (UniProt P08575); test: NVS_ENZ_hPTPRC: NovaScreen (NVS) Enzymatic Assay for human Protein Tyrosine Phosphatase Receptor Type C (PTPRC) (AID 2283212)
Method in brief: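 Yeast-extracted human PTPRC used in a cell-free colorimetric enzyme activity read-out, 1 h after dosing. Primary screen in duplicate at 25 uM; actives rerun in concentration-response up to 50 uM, DMSO as baseline.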

[7] = molecular target: human Tyrosine Protein Kinase Receptor Tie-2 (Tie2), TEK (gene 7010) (UniProt Q02763); test: NVS_ENZ_hTie2: NovaScreen (NVS) Enzymatic Assay for human Tyrosine Protein Kinase Receptor Tie-2 (Tie2) (AID 2283225)
Method in brief: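 Recombinant human Tie2 kinase activity was read cell-free by fluorescence with electrophoretic mobility shift, 1 hour after dosing. The screen used 25 uM in duplicate, then concentration-response up to 50 uM. Signal loss was scored against DMSO.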

[8] = molecular target: Norway rat Vesicular Monoamine Transporter (VMAT2), neurotransmitter transporter, Slc18a2 (gene 25549) (UniProt Q01827); test: NVS_TR_rVMAT2: NovaScreen (NVS) Transporter Assay for Norway rat Vesicular Monoamine Transporter (VMAT2), neurotransmitter transporter (AID 2283376);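 further: actives lower the bound radioligand signal below the DMSO level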
Method in brief: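 Tissue: rat forebrain extract. Format: competitive radioligand binding, cell-free. Timepoint: 1 h. Readout: filter radiodetection/scintillation. Screen: 25 uM in duplicate, then concentration series for actives. Baseline: DMSO.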

[9] = molecular target: human Epidermal Growth Factor Receptor (EGFR), EGFR (gene 1956) (UniProt P00533); test: NVS_ENZ_hEGFR: NovaScreen (NVS) Enzymatic Assay for human Epidermal Growth Factor Receptor (EGFR) (AID 2283151)
Method in brief: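 Cell-free kinase assay, fluorescence plus electrophoretic mobility shift separating substrate and product, read 1 hour after dosing; loss of signal vs DMSO. Duplicate screen at 25 uM, then concentration-response to 50 uM.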

[10] = molecular target: Protein deacetylase HDAC6 (Homo sapiens) (UniProt Q9UBN7); test: NVS_ENZ_hHDAC6: NovaScreen (NVS) Enzymatic Assay for human Histone Deacetylase 6 (HDAC6) (AID 2283164)
Method in brief: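 Recombinant human HDAC6 with fluorescent substrate, 1 h; product separated from substrate by electrophoretic mobility shift. Primary screen in duplicate at 25 uM; actives retested singly in concentration-response up to 50 uM, fitted relative to DMSO.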

[11] = molecular target: human Mitogen-Activated Protein Kinase 1 (MAPK 1), MAPK1 (gene 5594) (UniProt P28482); test: NVS_ENZ_hMAPK1: NovaScreen (NVS) Enzymatic Assay for human Mitogen-Activated Protein Kinase 1 (MAPK 1) (AID 2283175)
Method in brief: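 Cell-free recombinant human MAPK1 enzymatic assay, fluorescence/electrophoretic mobility shift read at 1 h; loss of signal vs DMSO. Primary screen in duplicate at 25 uM; actives (e.g. ≥30% inhibition) run as concentration-response up to 50 uM.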

[12] = molecular target: human Phosphatase and Tensin Homolog (PTEN), PTEN (gene 5728) (UniProt P60484); test: NVS_ENZ_hPTEN: NovaScreen (NVS) Enzymatic Assay for human Phosphatase and Tensin Homolog (PTEN) (AID 2283203)
Method in brief: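 Cell-free recombinant human PTEN with fluorescent substrate; product separated by electrophoretic mobility shift and read by fluorescence 1 h after dosing. Primary screen in duplicate at 25 uM, actives followed in concentration series versus DMSO.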

[13] = molecular target: human Protein Tyrosine Phosphatase Non-receptor Type 2 (PTPN2), PTPN2 (gene 5771) (UniProt P17706); test: NVS_ENZ_hPTPN2: NovaScreen (NVS) Enzymatic Assay for human Protein Tyrosine Phosphatase Non-receptor Type 2 (PTPN2) (AID 2283207)
Method in brief: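 Cell-free recombinant enzyme with fluorescent substrate, product separated by electrophoretic mobility shift; read 1 h after dosing. Primary screen single concentration (25 uM) in duplicate; actives followed in concentration series; loss of signal versus DMSO.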

[14] = molecular target: human Raf-1 Proto-Oncogene, serine/threonine Kinase (RAF1), RAF1 (gene 5894) (UniProt P04049); test: NVS_ENZ_hRAF1: NovaScreen (NVS) Enzymatic Assay for human Raf-1 Proto-Oncogene, serine/threonine Kinase (RAF1) (AID 2283216)
Method in brief: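 Cell-free recombinant kinase with specific fluorescent substrate, product separated by electrophoretic mobility shift; read 1 h after dosing. Primary screen at 25 uM in duplicate; hits then run in concentration-response up to 50 uM, fitted as loss of signal versus DMSO.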

[15] = molecular target: human Ephrin type-B Receptor 2 (EphB2), EPHB2 (gene 2048) (UniProt P29323); test: NVS_ENZ_hEphB2: NovaScreen (NVS) Enzymatic Assay for human Ephrin type-B Receptor 2 (EphB2) (AID 2283156)
Method in brief: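 Recombinant kinase with fluorescent substrate, product separated by electrophoretic mobility shift, read 1 h after dosing. Duplicate 25 uM screen, then singleton concentration-response to 50 uM max; loss of signal versus DMSO.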

[16] = molecular target: human NIMA (Never In Mitosis Gene A)-Related Kinase 2 (NEK2), NEK2 (gene 4751) (UniProt P51955); test: NVS_ENZ_hNEK2: NovaScreen (NVS) Enzymatic Assay for human NIMA (Never In Mitosis Gene A)-Related Kinase 2 (NEK2) (AID 2283188)
Method in brief: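 Cell-free NEK2 enzyme activity after 1 h exposure, read by fluorescence with electrophoretic mobility shift separating substrate and product. Primary screen in duplicate at 25 uM; actives then run as concentration series. Loss of signal versus DMSO scored.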

[17] = ATG_M_32_XSP2: Attagene TRANS-FACTORIAL Multi-Species (XSP2) HepG2 Assay for M19 Transcription Factor (Internal Marker) (AID 2283826)
Method in brief: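 Total RNA is taken from compound-treated HepG2 cells after 24 h and reverse-transcribed; reporter cDNA is PCR-amplified, end-labelled with 6-FAM, digested with HpaI for 2h at 37 C and sized by capillary electrophoresis. Activity is fitted in the positive direction against DMSO.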

[18] = system: rat Monoamine Oxidase, MAO-A, Peripheral (MAOAP), gene 29253; test: NVS_ENZ_rMAOAP: NovaScreen (NVS) Enzymatic Assay for rat Monoamine Oxidase, MAO-A, Peripheral (MAOAP) (AID 2283237)
Method in brief: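 Rat liver mitochondrial membranes served as the MAO-A source, with enzyme activity measured by radiometric scintillation counting 1.17 hours after dosing. Loss of signal was fitted against DMSO; primary screen used 25 uM in duplicate, follow-up used concentration series.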

[19] = molecular target: human Caspase 2 (CASP2), CASP2 (gene 835) (UniProt P42575); test: NVS_ENZ_hCASP2: NovaScreen (NVS) Enzymatic Assay for human Caspase 2 (CASP2) (AID 2283135)
Method in brief: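 E. coli-expressed enzyme in a cell-free protease assay, fluorescence read 1 h after dosing. Compounds at 25 uM in duplicate, with concentration-response up to 50 uM for hits; loss of signal against DMSO baseline.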

[20] = molecular target: rat Monoamine Oxidase, MAO-B, Central (MAOBC), Maob (gene 25750) (UniProt P19643); test: NVS_ENZ_rMAOBC: NovaScreen (NVS) Enzymatic Assay for rat Monoamine Oxidase, MAO-B, Central (MAOBC) (AID 2283238)
Method in brief: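 Compounds were first tested in duplicate at 25 uM against MAO-B from rat brain tissue; those passing the inhibition threshold were retested in concentration series up to 50 uM. Radiodetection by scintillation counting at 1.17 h, analysed against DMSO baseline.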

[21] = molecular target: bovine Gamma-Aminobutyric Acid Type A Receptor BDZ, alpha 1 site (GABARa1), GABRA1 (gene 780973) (UniProt P08219); test: NVS_LGIC_bGABARa1: NovaScreen (NVS) Ligand-Gated Ion Channel Assay for bovine Gamma-Aminobutyric Acid Type A Receptor BDZ, alpha 1 site (GABARa1) (AID 2283321)
Method in brief: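 Radioligand competition binding on bovine cortical membranes, 0.75 h, filter-based scintillation counting. Primary single concentration 25 uM in duplicate; actives rerun in concentration-response to 50 uM max. Loss of signal fitted versus DMSO.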

[22] = molecular target: human Neonicotinoid receptor (NNR), CHRNA2 (gene 1135) (UniProt Q15822); test: NVS_LGIC_hNNR_NBungSens: NovaScreen (NVS) Ligand-Gated Ion Channel Assay for human Neonicotinoid receptor (NNR) (AID 2283313)
Method in brief: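 Radioligand displacement on human neuroblastoma membranes, 2 h, filter-based scintillation counting. Primary screen in duplicate at 25 uM; chemicals passing threshold (e.g. 30% inhibition) run singleton concentration-response to 50 uM; loss of binding fitted versus DMSO.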

[23] = molecular target: Voltage-dependent N-type calcium channel subunit alpha-1B (Rattus norvegicus) (UniProt Q02294); test: NVS_IC_rCaChN: NovaScreen (NVS) Ion Channel Assay for rat Calcium Channel, Type N (CaChN) (AID 2283317)

Chain of human Epidermal Growth Factor Receptor (EGFR), EGFR (gene 1956) (P00533 whole entry, looked up): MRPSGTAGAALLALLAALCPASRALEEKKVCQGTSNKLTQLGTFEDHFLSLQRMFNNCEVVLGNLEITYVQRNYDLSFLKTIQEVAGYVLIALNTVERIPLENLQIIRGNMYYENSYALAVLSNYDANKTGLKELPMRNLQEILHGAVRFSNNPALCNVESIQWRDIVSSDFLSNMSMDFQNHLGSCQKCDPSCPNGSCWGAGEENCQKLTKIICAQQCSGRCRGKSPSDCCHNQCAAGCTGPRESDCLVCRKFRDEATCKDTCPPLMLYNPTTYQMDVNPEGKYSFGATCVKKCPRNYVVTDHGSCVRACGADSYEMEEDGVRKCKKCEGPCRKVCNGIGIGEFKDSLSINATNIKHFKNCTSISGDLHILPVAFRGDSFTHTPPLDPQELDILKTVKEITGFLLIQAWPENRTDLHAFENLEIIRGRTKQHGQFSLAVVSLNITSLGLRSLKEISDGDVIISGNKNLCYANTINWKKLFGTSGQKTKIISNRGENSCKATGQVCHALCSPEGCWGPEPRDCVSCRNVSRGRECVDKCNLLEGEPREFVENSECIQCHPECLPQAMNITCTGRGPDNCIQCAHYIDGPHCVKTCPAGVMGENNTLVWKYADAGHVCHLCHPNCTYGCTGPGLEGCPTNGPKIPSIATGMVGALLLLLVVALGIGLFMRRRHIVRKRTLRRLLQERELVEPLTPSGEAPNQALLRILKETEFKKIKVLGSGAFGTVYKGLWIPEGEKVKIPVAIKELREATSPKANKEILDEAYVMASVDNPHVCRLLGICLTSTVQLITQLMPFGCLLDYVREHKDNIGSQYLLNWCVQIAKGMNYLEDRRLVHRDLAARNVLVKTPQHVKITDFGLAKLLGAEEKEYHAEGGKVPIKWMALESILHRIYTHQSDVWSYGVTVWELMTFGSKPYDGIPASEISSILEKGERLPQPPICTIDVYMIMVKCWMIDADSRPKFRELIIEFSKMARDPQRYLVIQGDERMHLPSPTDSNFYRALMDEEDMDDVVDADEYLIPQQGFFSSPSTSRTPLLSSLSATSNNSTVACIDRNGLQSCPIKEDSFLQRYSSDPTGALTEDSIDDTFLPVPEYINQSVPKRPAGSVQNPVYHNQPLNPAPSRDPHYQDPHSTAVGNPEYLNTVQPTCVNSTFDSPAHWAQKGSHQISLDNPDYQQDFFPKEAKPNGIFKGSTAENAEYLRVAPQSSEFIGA
Chain of Protein deacetylase HDAC6 (Homo sapiens) (Q9UBN7 whole entry, looked up): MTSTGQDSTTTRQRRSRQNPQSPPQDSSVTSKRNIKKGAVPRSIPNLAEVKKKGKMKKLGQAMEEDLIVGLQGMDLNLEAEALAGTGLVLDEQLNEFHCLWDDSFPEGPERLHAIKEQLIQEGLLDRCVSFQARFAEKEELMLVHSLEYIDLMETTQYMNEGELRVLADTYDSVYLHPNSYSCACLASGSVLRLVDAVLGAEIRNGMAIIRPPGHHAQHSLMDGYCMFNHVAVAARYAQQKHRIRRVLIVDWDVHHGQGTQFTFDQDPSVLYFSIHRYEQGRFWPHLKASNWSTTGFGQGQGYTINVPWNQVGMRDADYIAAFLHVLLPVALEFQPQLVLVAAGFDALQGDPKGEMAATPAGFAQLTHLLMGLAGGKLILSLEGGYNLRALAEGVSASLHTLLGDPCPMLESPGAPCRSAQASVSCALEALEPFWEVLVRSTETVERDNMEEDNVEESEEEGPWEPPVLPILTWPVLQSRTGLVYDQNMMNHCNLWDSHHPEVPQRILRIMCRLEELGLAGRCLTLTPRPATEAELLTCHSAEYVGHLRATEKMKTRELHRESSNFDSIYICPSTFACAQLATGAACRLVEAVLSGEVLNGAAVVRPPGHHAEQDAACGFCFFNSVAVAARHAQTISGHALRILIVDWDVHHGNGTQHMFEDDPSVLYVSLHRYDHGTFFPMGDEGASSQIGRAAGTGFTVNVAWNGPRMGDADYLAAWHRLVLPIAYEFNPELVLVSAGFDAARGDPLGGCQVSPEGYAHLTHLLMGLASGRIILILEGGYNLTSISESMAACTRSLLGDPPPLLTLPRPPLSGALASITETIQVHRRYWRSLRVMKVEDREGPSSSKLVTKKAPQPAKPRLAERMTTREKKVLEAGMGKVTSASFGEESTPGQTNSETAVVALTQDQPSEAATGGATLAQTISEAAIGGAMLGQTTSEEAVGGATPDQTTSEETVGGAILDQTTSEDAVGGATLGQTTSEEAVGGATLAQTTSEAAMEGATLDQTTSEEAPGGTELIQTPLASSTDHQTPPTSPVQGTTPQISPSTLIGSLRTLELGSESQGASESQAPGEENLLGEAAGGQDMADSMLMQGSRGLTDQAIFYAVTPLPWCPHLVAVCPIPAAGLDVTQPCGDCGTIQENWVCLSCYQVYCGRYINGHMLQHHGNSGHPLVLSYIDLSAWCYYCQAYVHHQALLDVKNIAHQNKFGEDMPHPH
Chain of human Fibroblast Growth Factor Receptor 1 (FGFR1), FGFR1 (gene 2260) (P11362 whole entry, looked up): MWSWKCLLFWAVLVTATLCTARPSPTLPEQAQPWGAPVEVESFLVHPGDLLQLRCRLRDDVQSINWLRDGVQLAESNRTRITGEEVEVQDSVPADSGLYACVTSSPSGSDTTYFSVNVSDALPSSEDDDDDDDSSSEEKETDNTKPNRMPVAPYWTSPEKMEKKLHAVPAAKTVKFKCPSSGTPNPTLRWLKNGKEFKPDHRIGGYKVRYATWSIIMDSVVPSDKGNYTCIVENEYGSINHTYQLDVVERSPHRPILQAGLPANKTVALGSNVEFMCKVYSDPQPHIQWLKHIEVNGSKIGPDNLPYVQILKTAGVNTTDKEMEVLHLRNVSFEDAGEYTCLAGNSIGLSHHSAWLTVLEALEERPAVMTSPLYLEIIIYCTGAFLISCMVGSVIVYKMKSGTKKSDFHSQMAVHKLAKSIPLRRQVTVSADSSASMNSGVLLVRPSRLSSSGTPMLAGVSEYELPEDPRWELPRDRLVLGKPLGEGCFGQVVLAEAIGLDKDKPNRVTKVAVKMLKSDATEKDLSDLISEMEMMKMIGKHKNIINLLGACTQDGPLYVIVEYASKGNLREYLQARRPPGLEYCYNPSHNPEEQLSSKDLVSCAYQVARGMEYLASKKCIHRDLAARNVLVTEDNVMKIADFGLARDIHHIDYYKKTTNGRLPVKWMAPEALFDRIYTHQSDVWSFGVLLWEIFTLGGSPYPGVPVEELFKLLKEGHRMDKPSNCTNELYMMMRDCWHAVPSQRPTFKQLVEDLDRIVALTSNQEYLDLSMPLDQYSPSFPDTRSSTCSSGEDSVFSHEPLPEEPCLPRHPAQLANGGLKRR
Chain of human Tyrosine Protein Kinase Receptor Tie-2 (Tie2), TEK (gene 7010) (Q02763 whole entry, looked up): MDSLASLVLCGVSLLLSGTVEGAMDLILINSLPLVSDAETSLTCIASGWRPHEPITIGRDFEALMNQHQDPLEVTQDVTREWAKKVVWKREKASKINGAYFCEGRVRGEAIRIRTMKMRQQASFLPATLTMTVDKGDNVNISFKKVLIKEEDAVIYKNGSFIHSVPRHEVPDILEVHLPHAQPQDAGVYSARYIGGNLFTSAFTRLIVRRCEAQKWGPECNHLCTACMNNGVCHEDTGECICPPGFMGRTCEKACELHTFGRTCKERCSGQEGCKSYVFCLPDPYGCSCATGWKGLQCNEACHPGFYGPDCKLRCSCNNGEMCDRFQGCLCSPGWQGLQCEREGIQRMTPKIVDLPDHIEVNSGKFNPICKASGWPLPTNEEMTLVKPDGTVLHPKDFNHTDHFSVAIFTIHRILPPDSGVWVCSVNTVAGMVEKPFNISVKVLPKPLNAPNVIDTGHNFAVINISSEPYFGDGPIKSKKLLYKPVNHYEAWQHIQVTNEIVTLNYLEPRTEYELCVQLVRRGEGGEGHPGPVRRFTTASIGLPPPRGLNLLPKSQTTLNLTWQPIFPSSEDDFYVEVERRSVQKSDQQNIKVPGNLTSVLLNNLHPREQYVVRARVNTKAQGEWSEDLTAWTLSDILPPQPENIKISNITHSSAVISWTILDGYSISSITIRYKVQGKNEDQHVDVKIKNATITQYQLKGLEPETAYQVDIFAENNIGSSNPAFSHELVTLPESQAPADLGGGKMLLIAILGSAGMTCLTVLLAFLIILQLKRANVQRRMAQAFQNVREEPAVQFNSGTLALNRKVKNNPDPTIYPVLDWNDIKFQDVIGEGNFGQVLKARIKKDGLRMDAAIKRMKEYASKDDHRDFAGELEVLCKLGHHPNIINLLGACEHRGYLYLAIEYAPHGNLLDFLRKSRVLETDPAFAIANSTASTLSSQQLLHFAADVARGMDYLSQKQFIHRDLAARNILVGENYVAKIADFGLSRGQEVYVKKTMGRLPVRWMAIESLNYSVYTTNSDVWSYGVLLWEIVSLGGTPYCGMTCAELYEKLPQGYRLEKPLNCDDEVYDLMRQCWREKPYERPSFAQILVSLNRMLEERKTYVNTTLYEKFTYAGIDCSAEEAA
Chain of human Raf-1 Proto-Oncogene, serine/threonine Kinase (RAF1), RAF1 (gene 5894) (P04049 whole entry, looked up): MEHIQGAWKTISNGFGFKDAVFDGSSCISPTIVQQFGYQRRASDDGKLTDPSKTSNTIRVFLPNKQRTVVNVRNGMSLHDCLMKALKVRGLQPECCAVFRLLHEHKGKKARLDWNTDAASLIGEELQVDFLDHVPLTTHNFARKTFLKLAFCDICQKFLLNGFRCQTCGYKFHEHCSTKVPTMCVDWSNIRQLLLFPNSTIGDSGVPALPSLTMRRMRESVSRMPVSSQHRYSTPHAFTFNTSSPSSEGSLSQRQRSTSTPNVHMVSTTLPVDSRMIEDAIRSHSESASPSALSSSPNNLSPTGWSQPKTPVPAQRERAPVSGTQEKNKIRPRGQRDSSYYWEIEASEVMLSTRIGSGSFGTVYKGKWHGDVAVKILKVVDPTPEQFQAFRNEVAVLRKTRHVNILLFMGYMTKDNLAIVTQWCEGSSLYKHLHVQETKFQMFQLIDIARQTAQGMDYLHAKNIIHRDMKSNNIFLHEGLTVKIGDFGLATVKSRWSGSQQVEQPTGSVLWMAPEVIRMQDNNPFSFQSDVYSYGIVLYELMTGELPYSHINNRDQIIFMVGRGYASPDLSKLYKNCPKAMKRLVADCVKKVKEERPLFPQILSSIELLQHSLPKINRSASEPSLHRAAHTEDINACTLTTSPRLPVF

O=C(NO)C1(NS(=O)(=O)c2ccc(Oc3ccc(F)cc3)cc2)CCOCC1
outcome [1]: inactive
outcome [2]: inactive
outcome [3]: inactive
AC50 [4]: 17.9 µM (active)
outcome [5]: inactive
outcome [6]: inactive
outcome [7]: inactive
outcome [8]: inactive

Cc1ncc([C@@H](CCCCCCc2ccc3c(n2)NCCC3)CC(=O)O)cn1
outcome [1]: inactive
outcome [9]: inactive
AC50 [10]: 14.9 µM (active)
outcome [11]: inactive
outcome [5]: inactive
outcome [12]: inactive
outcome [13]: inactive
outcome [14]: inactive
outcome [7]: inactive

CCCCCCCC/C=C\CCCCCCCC(=O)OC[C@@H](O)[C@H]1OC[C@H](O)[C@H]1O
outcome [1]: inactive
outcome [9]: inactive
AC50 [15]: 6.52 µM (active)
outcome [10]: inactive

O=C(O)Cc1cc(I)c(Oc2ccc(O)c(I)c2)c(I)c1
AC50 [1]: 1.37 µM (active)
outcome [9]: inactive
outcome [16]: inactive
outcome [14]: inactive
outcome [17]: inactive

O=C(N[C@@H](c1ccccc1)[C@@H]1CCCCN1)c1cccc(C(F)(F)F)c1Cl
outcome [1]: inactive
outcome [18]: inactive

NCCO
outcome [1]: inactive
outcome [9]: inactive
outcome [3]: inactive
outcome [10]: inactive
outcome [11]: inactive
outcome [12]: inactive
outcome [13]: inactive
outcome [14]: inactive
outcome [7]: inactive

N[C@@H](Cc1c[nH]c2ccccc12)C(=O)O
outcome [19]: inactive

CC(CO)OC(C)CO (stereo not drawn) (tested in a mixture with another compound)
outcome [10]: inactive
outcome [7]: inactive

CC(C)CCCCCCOC(=O)C1CCCCC1C(=O)OCCCCCCC(C)C (stereo not drawn)
outcome [9]: inactive

NC(=O)NO
outcome [10]: inactive

Cc1ncc(CO)c(CO)c1O
outcome [2]: inactive

C#C[C@]1(O)CC[C@H]2[C@@H]3CCC4=CC(=O)CC[C@@H]4[C@H]3CC[C@@]21C
outcome [10]: inactive
outcome [7]: inactive
outcome [20]: inactive
AC50 [21]: 1.27 µM (active)

CN(C)CCCN1c2ccccc2Sc2ccc(Cl)cc21
outcome [3]: inactive
AC50 [22]: 35.7 µM (active)
outcome [21]: inactive

COC(=O)CCCCC(=O)OC
outcome [3]: inactive
outcome [14]: inactive
outcome [23]: inactive
